# Screening data (PubChem)
# Only some compounds are listed: those with a hit (about 6.7% of all), similar ones and a draw of the others.
# C diff HTS: inhibitors of Clostridium difficile growth. Clostridium difficile clinical isolate growth, OD600, 24 h; hits give low values. growth activity, negative = inhibition, % at 16 µg/mL (by protocol). actives 0.25% (n = 86,000);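 active = mean growth activity at or below -80% and every replicate also at or below -80%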;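 note: 0% = DMSO wells and -100% = levofloxacin 16 µg/mL wells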
# T cruzi growth: blocks T. cruzi growth in NIH3T3 culture; actives 5.9% (n = 77,000); AID 624255; T. cruzi beta-gal in NIH3T3, GalScreen luminescence, 90 h; inhibition, % at 8.34 µM;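 active = mean inhibition above about 93%, with at least 55% of replicates each passing it, limit read from the data, passing the limit was not always enough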
# Pf Dd2 growth: blocks growth of Plasmodium falciparum Dd2 parasites; P. falciparum Dd2 growth, SYBR Green, 72 h; hits give low values; actives 2.3% (n = 94,000); activity change, % at 10 µM; in the data active = activity change below about -80%
# An asterisk follows results filed as active; ? = inconclusive; · = not tested or not shown; ! = not active in a repeat.
SMILES,C diff HTS,T cruzi growth,Pf Dd2 growth
COc1ccc(CN(C)C[C@@H]2OCCCC[C@H](C)Oc3ccc(NC(=O)NC4CCCCC4)cc3C(=O)N([C@H](C)CO)C[C@@H]2C)cc1,-2.0,-32.6,5.0
Cn1cnc(S(=O)(=O)N2CCCCN3[C@H](C2)[C@H](c2ccc(-c4ccc(F)cc4)cc2)[C@@H]3CO)c1,-1.9,48.2,24.0
O=C(CC(F)(F)F)N1C[C@@H]2[C@H](c3ccccc31)[C@@H](CO)N2C(=O)Cc1cccnc1,-2.4,3.8,9.3
C[C@@H]1CCCCO[C@@H](CN(C)CC2CC2)[C@H](C)CN([C@@H](C)CO)C(=O)c2cc(NC(=O)CCC(F)(F)F)ccc2O1,2.9,37.9,-7.5
O=C(C1CC1)N1C[C@@H]2N[C@H](C1)C2c1ccc(-c2ccccc2F)cc1 (some centres undefined),1.0,·,-87.1*!
CO[C@H]1CN(C)C(=O)c2ccc(NC(=O)C3CCCC3)cc2OC[C@H](C)N(C)C[C@H]1C,·,-8.4,·
COCCNC(=O)C[C@@H]1CC[C@H]2[C@H](COc3ccc(NC(C)=O)cc3C(=O)N2C)O1,-1.0,39.9,3.0
CCCNC(=O)C[C@@H]1CC[C@H]2[C@@H](COC[C@@H](O)CN2C(=O)Nc2ccc(Cl)c(Cl)c2)O1,-102.8*!,-17.2,-7.5
C[C@@H]1CN([C@@H](C)CO)C(=O)c2cc(NC(=O)NC3CCCCC3)ccc2O[C@@H](C)CCCCO[C@@H]1CN(C)S(=O)(=O)c1cccs1,-1.2,49.7,-88.9*
C[C@H]1CN([C@@H](C)CO)C(=O)c2cc(NC(=O)CCCCCC(=O)Nc3ccccc3N)ccc2O[C@H]1CN(C)Cc1ccc(Oc2ccccc2)cc1,12.4,·,-74.5
CNC[C@H]1OCCCC[C@H](C)Oc2ccc(NC(=O)CCC(F)(F)F)cc2C(=O)N([C@@H](C)CO)C[C@@H]1C,-2.9,35.1,8.4
CCCc1cn(CC[C@@H]2CC[C@H](NS(=O)(=O)c3ccc(-c4ccccc4)cc3)[C@H](CO)O2)nn1,-5.0,52.3,-92.2*
C[C@@H]1CCCCO[C@H](CN(C)C(=O)Nc2ccc(C(F)(F)F)cc2)[C@H](C)CN([C@@H](C)CO)C(=O)c2cc(NC(=O)c3ccccc3)ccc2O1,-1.7,85.9,-75.9
CN(C)CC#Cc1ccc([C@H]2[C@@H](CO)N3CCCCN(C(=O)CN(C)C)C[C@@H]23)cc1,1.9,-4.8,-0.5
C[C@H]1CN([C@@H](C)CO)C(=O)c2c(c3ccccc3n2C)-c2ccccc2CO[C@@H]1CN(C)Cc1ccc(Oc2ccccc2)cc1,32.4,·,-87.5*
C/C=C/c1ccc([C@H]2[C@@H](CO)N(C(=O)COC)[C@@H]2CNC(=O)C2CCC2)cc1,3.9,·,2.3
CCCC#Cc1ccc([C@@H]2[C@H](CO)N3CCCCN(S(=O)(=O)c4ccccc4C)C[C@@H]23)cc1,-96.3*,86.8,-72.8
N#C[C@@H]1[C@H](c2ccccc2)[C@H](CO)N1S(=O)(=O)c1ccc(F)cc1,-14.3,33.2,40.9
C[C@H]1CN([C@@H](C)CO)C(=O)c2cccc(NC(=O)CCCCCC(=O)Nc3ccccc3N)c2O[C@H]1CN(C)C(=O)Nc1ccc(C(F)(F)F)cc1,12.4,·,-91.8*
CO[C@@H](CN(C)S(=O)(=O)c1cccc(Cl)c1)[C@@H](C)CN([C@H](C)CO)S(=O)(=O)c1ccc(Cl)cc1,·,75.7,-21.2
C[C@@H]1CN([C@@H](C)CO)S(=O)(=O)c2ccc(C#Cc3ccccc3)cc2O[C@H]1CN(C)C(=O)C1CC1,-15.0,67.4,-89.3*
COc1ccc(NC(=O)N(C)C[C@H]2Oc3c(NC(=O)Nc4ccccc4)cccc3C(=O)N([C@@H](C)CO)C[C@H]2C)cc1,-9.4,-16.1,-89.0*
CCc1csc(N2[C@H](C#N)[C@H](c3ccccc3-c3ccc(F)cc3)[C@H]2CO)n1,-0.6,·,-92.6*
C[C@H]1CN([C@@H](C)CO)C(=O)c2cccc(NS(C)(=O)=O)c2O[C@H]1CN(C)C(=O)NC1CCCCC1,3.2,·,8.7
COc1ccc(S(=O)(=O)Nc2ccc3c(c2)C(=O)N([C@H](C)CO)C[C@H](C)[C@H](CN(C)S(=O)(=O)c2ccc(F)cc2)OCCCC[C@H](C)O3)cc1,6.3,80.3,-50.4
SMILES,C diff HTS,T cruzi growth,Pf Dd2 growth
C[C@@H]1CCCCO[C@H](CN(C)Cc2ccc(C(=O)Nc3ccccc3N)cc2)[C@@H](C)CN([C@H](C)CO)C(=O)c2cc(NS(=O)(=O)c3ccc(F)cc3)ccc2O1,-8.3,84.8,?
COc1ccccc1-c1ccc([C@@H]2[C@@H]3CN(S(=O)(=O)c4ccc(-c5ccccc5)cc4)C[C@H]2N3)cc1,5.7,·,-89.2*
O=C(C[C@@H]1CC[C@H]2[C@@H](COC[C@@H](O)CN2C(=O)c2ccc(F)cc2)O1)NCCCN1CCOCC1,·,-88.6,8.7
CC(C)NC(=O)Nc1ccc2c(c1)CC(=O)N([C@@H](C)CO)C[C@@H](C)[C@H](CN(C)S(=O)(=O)c1ccc(Cl)cc1)O2,-2.7,42.5,-21.1
C[C@H]1CN([C@@H](C)CO)C(=O)Cc2cc(NC(=O)C3CC3)ccc2O[C@@H]1CN(C)CC1CC1,0.9,21.1,20.3
O=C(Nc1ccc(Cl)c(Cl)c1)N[C@@H]1CC[C@@H](CCn2cc(C3CCCCC3)nn2)O[C@@H]1CO,·,20.3,-87.5*
O=C(C[C@H]1CC[C@@H]2[C@H](COC[C@@H](O)CN2C(=O)Nc2cc(Cl)cc(Cl)c2)O1)N1CCOCC1,55.2,29.5,·
CCC(=O)N1[C@H](CO)[C@H](c2ccc(C3=CCCCC3)cc2)[C@H]1CNCC1CCC1,9.8,·,-85.2*
C[C@H](CO)N1C[C@H](C)[C@@H](CN(C)Cc2ccc(-c3ccccc3)cc2)Oc2c(NC(=O)c3ccc(-c4nccs4)cc3)cccc2C1=O,3.3,90.1,-86.5*
Cc1ccc(S(=O)(=O)Nc2ccc3c(c2)C(=O)N([C@@H](C)CO)C[C@H](C)[C@H](CN(C)S(=O)(=O)c2ccc(C)cc2)OCCCC[C@@H](C)O3)cc1,·,91.8,-69.7
COc1ccc(NC(=O)Nc2ccc3c(c2)C(=O)N([C@H](C)CO)C[C@H](C)[C@@H](CN(C)Cc2ccncc2)O3)cc1,-1.9,4.0,4.3
COc1ccc(S(=O)(=O)Nc2ccc3c(c2)C(=O)N([C@@H](C)CO)C[C@@H](C)[C@H](CN(C)S(=O)(=O)c2ccc(C)cc2)OCCCC[C@@H](C)O3)cc1,·,·,-59.7
C[C@H](CO)N1C[C@H](C)[C@H](CN(C)Cc2ccccc2)OCc2ccccc2-c2ccccc2C1=O,·,31.5,-14.9
C[C@@H]1CN([C@@H](C)CO)C(=O)c2cc(NC(=O)Nc3ccccc3)ccc2O[C@@H](C)CCCCO[C@H]1CN(C)C(=O)Cc1ccccc1,·,25.1,-33.6
CCc1nc(N2[C@H](CO)[C@@H](c3ccccc3-c3ccccc3F)[C@@H]2C#N)sc1C,3.0,·,17.1
C[C@@H]1CCCCO[C@H](CN(C)Cc2ccc(C(F)(F)F)cc2)[C@@H](C)CN([C@@H](C)CO)C(=O)c2cc(NC(=O)CCCN(C)C)ccc2O1,1.1,62.1,-88.2*
